PubChem BioAssay (NCI)
About 83,000 compounds went through this panel and 20% of them were active in at least one assay; those are over-represented in the sample as a whole.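 96-well plates, one dose, 48 hours. Percent growth reported; active if below 10.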 Activity calls are given as the source filed them.

The compounds below were run on HCT-15 colon (assay: NCI-60 one-dose screen, 48 h (100 = growth as untreated, 0 = no growth, -100 = all killed)). Conditions: 10 µM unless noted.
With `N/C(=N\c1nc2ccccc2[nH]1)NC(=O)Cc1cccc2ccccc12` the growth was 71.7% (inactive).
For `CC1(C)CC[C@]2(C(N)=O)CC[C@]3(C)C(=CC[C@@H]4[C@@]5(C)C/C(=C/c6ccncc6)C(=O)C(C)(C)[C@@H]5CC[C@]43C)[C@@H]2C1`, the growth was -49.7% [100 µM] (active).
For `Cc1ccc(C2=C/C(=C/c3ccc(Br)cc3)C(=O)N2CCc2ccc(S(N)(=O)=O)cc2)cc1`, the growth was 99.8% (inactive).
`Cc1ccc(NCCN2CCCCC2)c2c(=O)c3ccccc3sc12` was tested, and the growth was 13.9% (inactive).
For `CC1(C)CC(=O)c2c(ccc(C(=O)C[C@@H](N)CO)c2N)O1`, the growth was 4.96% (active).
In the case of `CCCCC1COc2cccc3c2N1C=C/C3=C\C(=O)n1ccc2ccccc21` (stereo not drawn), the growth is reported as 47.6% (inactive).
`CC(C)CSc1ncnc2nc[nH]c12` was tested, and the growth was 97.2% (inactive).
For `CC1(C)CC[C@]2(C(=O)O)CC[C@]3(C)C(=CC[C@@H]4[C@@]5(C)C/C(=C/c6cccnc6)[C@H](O)C(C)(C)[C@@H]5CC[C@]43C)[C@@H]2C1`, the growth was -5.12% [100 µM] (active).
In the case of `COc1ccc(C=C2c3ccccc3-c3ccccc32)cc1`, the growth is reported as 25.8% (inactive).
`C#C[C@]1(O)CC[C@H]2[C@@H]3CC=C4c5nc(Nc6ccc(OC)cc6OC)sc5CC[C@]4(C)[C@H]3CC[C@@]21C` was tested, and the growth was -39.1% (active).
With `CCOC(=O)c1nn(C2CCCCO2)c2ccc(NC(=O)CSc3nc4ccccc4c(=O)[nH]3)cc12` (stereo not drawn) the growth was 99.5% (inactive).
With `O=c1[nH]cnc2c1ccn2C1OC(CO)C(O)C1O` (stereo not drawn) the growth was 45.5% (inactive).
`CCOC(=O)C(=Cc1ccccc1[N+](=O)[O-])C(=O)OCC` was tested, and the growth was 5.68% (active).
